The values that follow come from PubChem BioAssay AID743049 (Broad Institute, 2013).

Measured potencies and affinities stand elsewhere. Records with an inconclusive call do not appear. Active and inactive are the calls of the source. No rule for the calls is given here.

The nature of the test: PAX8-dependent cell viability loss – plate reader, dry powder, dose response (AID 743049). As to conditions: PAX8-dependent cancer cell viability; series mostly up to 50 µM.

Consider `Cc1ccccc1CNC(=O)C1CCCN(c2nnc(C)c3c(C)n(-c4ccccc4)nc23)C1` (configuration not stated), for which the molecule was classed as inactive.
As for `COc1ccccc1C#Cc1ccc([C@@H]2[C@@H](C#N)N(C(=O)C3CCCCC3)[C@H]2CO)cc1`, the call was inactive.
